From PubChem BioAssay (EPA / NIEHS)
A structure can be active in one record and inactive in another. Calls of active or inactive are those of the source. The calls were made as follows: active = hit-call score of the fitted dose curve at least 0.9, where 1 is the maximum; inactive = score below 0.9.

Assay: BSK_BT_Bcell_Proliferation: Viability Assessment in the BioMAP Diversity Plus: BT Assay for B cell Proliferation (AID 2284227)
Settings: primary human B cells with PBMC
Procedure: BSK_BT is a cell-based, multiplexed-readout assay that uses B cell and peripheral blood mononuclear cells, a human vascular primary cell co-culture, with measurements taken at 24 hours after chemical dosing in a microplate: 96-well plate.BSK_BT_Bcell_Proliferation is an assay component measured in the BSK_BT assay. It measures protein content, a form of viability reporter, as detected with absorbance signals by Sulforhodamine staining technology.Data from the assay component BSK_BT_Bcell_Proliferation was analyzed at the endpoint, BSK_BT_Bcell_Proliferation, in the positive analysis fitting direction relative to DMSO as the negative control and baseline of activity. Using a type of viability reporter, gain or loss-of-signal activity can be used to understand cellular changes in viability. To generalize the intended target to other relatable targets, this assay endpoint is annotated to the 'cell cycle' intended target family, where the subfamily is 'proliferation'.
The levels of cell surface (or secreted, indicated by the prefix "s") biomarker endpoints were measured by ELISA. Overt cytotoxicity to cells in confluent adherent cultures (all systems other than the BT system) was assessed by measuring total protein levels using sulforhodamine B (SRB) staining in parallel cultures at the time of biomarker measurements, indicated as SRB endpoints. For proliferation assays for adherent cell types, individual cell types are cultured at sub-confluence and relative cell numbers quantified by SRB staining at time points optimized for each system (48 h: 3C and CASM3C systems; 72 h: BT and HDF3CGF systems; 96 h: SAg system). SRB was performed by staining cells with 0.1% SRB after fixation with 10% TCA and reading wells at 560 nm.Viability and proliferation of PBMC (T cells) was quantified by Alamar Blue reduction for the SAg and BT systems. For PBMC viability (referred to as PBMC Cytotoxicity within the assay endpoint names), cells were plated (75,000/well in a 96-well plate) and then chemical samples added for 1 h before addition of activators, SEB and TSST-1 (20 ng/mL final concentration each). Cells were incubated for 90 h. Then, Alamar Blue (20 uL/well) (Invitrogen, Cat DAL1100) was added for 6 h, and the plates were read with a fluorescence microplate reader at 546/580 nm (excitation/emission). For PBMC proliferation, cells were plated and activated as above but incubated for only 16 h prior to addition of Alamar Blue. Plates were read after 6 h.

| Compound | outcome | AC50 |
| --- | --- | --- |
| NCC(F)(F)C(F)(F)C(F)(F)C(F)(F)F | inactive |  |
| O=S(=O)(O)CCC(F)(F)C(F)(F)C(F)(F)C(F)(F)C(F)(F)C(F)(F)F | inactive | 30 µM (active) |
| OCc1c[nH]c2ccccc12 |  | 3.97 µM (active) |
| O=C(Cl)C(F)(F)C(F)(F)C(F)(F)C(=O)Cl | inactive |  |
| FC(F)=C(F)C(F)(F)C(F)(F)C(F)(F)C(F)(F)C(F)(F)C(F)(F)F | inactive |  |
| FC(F)C(F)(F)COCC1CO1 (centres undefined) | inactive |  |
| OC(O)(C(F)C(O)(O)C(F)(F)F)C(F)(F)F |  | 30 µM (active) |
| Cc1cccc(O)c1C | inactive |  |
| FC(F)(F)COC(OCC(F)(F)F)OCC(F)(F)F | inactive |  |
| C[Si](C)(C)C(F)(F)C(F)(F)C(F)(F)F | inactive |  |
| OCCC(F)(F)C(F)(F)C(F)(F)C(F)(F)F | inactive |  |
| FC(F)(F)C(F)(F)C(F)(F)C(F)(F)C(F)(F)C(F)(F)I | inactive |  |
| S=P(N1CC1)(N1CC1)N1CC1 |  | 8.1 µM (active) |
